Measurements published in PubChem BioAssay (NCATS).
“And” between values parts separate entries of the source, which are not always exact repeats. Equal values may be shown once. Records with an inconclusive call do not appear. Entries that show only a call come without a potency. Unmarked numbers belong to inactive results. The source made the active and inactive calls. Calls follow the shape of the dose curve; as a rule, active = well fitted curve in the direction sought with a large enough effect; inconclusive = small, poorly fitted or top-dose-only effect, or another doubt; inactive = no such curve, though single readings can be large; an effect the other way counts as inactive or inconclusive.

Key:
[1] = molecular target: Cellular tumor antigen p53 (Homo sapiens) (UniProt P04637); experiment: Primary qHTS for small molecule compounds that upregulate eGFP-tagged delta133p53alpha (in N-terminal) cells. (AID 2060322); settings: NCI-H358 eGFP-delta133p53alpha fluorescence, 24 h; activation: stronger effect = higher value; also: nearly all actives have a fitted effect of over 75% in size; also: potency is read from the fitted curve at half-maximal effect;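 as to activation: cells pre-induced with doxycycline then dosed without doxycycline; series mostly up to about 56 µM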
How it was run: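 NCI-H358 cells pre-induced 24 h with 10 ng/ml doxycycline for eGFP-delta133p53alpha, plated dox-free and exposed 24 h at 37C to titrated compounds. Fixed, Hoechst-stained; gated GFP peak intensity by laser scanning cytometry, normalized to DMSO (0%) and 57.5 uM 5-azacytidine (100%).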

[2] = molecular target: Aldehyde dehydrogenase, mitochondrial (Homo sapiens) (UniProt P05091); experiment: qHTS for Inhibitors of the Aldehyde Dehydrogenase Family (ALDH2) Primary screen (AID 2061308); also: nearly all actives have a fitted effect of over 55% in size

Cellular tumor antigen p53 (Homo sapiens), sequence (P04637 whole entry, looked up): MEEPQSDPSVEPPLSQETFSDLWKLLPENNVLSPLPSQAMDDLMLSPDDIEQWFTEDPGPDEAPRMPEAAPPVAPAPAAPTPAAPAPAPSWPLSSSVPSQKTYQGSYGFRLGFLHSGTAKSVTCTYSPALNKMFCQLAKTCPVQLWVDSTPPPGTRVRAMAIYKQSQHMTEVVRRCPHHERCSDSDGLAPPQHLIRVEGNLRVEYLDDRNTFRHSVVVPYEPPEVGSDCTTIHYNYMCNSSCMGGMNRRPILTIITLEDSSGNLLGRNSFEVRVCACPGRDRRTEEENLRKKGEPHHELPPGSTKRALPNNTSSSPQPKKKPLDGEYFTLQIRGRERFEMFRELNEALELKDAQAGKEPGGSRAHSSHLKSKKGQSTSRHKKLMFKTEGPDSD

Row | Compound | Potency [1] | Potency [2] | activation [1]
1 | N#Cc1cnc2c(Cl)cc(NCc3cn(CCN4CCCCCC4)nn3)cc2c1Nc1ccc(F)c(Cl)c1 | 4.26 µM (active) | inactive | 
2 | COC(=O)C1=COC(O[C@@H]2O[C@H](CO)[C@@H](O)[C@H](O)[C@H]2O)/C(=C\COC(=O)c2ccc(OC3OC(CO)C(O)C(O)C3O)c(OC)c2)C1CC(=O)OCCc1ccc(O)cc1 (stereo not given in full) |  | inactive | -11.5%
3 | C/C=C1\[C@H](OC2OC(COC3OC(CO)C(O)C(O)C3O)C(O)C(O)C2O)OC=C(C(=O)OC)[C@H]1CC(=O)OCCc1ccc(O)cc1 (stereo not given in full) |  | inactive | -13%
4 | C=C[C@@]1(C)C=C2C(=O)C(O)=C3[C@](C)(C(=O)O)CC[C@@H]4C[C@]34[C@]2(O)C(=O)C1 | 6.59 µM (active) | inactive | 
5 | CC1=C2C[C@H]3OC(=O)[C@H](O)[C@@]4(O)[C@@H](C)[C@@H](O)[C@H](O)C([C@@]2(C)[C@H](O)[C@@H](O)C1)[C@@]34C (stereo not given in full) |  | inactive | -11.5%
6 | C=C[C@H]1[C@H](O[C@@H]2O[C@H](CO)[C@@H](O)[C@H](OC(=O)/C=C/c3ccc(O)c(OC)c3)[C@H]2O)OC=C2C(=O)OCC[C@]21O |  | inactive | -1.53%
7 | C[C@@H]1O[C@@H](O[C@H]2[C@H](O)[C@@H](O)[C@H](OC(=O)[C@]34CCC(C)(C)C[C@H]3C3=CCC5[C@@]6(C)CC[C@H](O[C@@H]7O[C@H](C(=O)O)[C@@H](O)[C@H](O)[C@H]7O)C(C)(C)C6CC[C@@]5(C)[C@]3(C)CC4)O[C@@H]2CO)[C@H](O)[C@H](O)[C@H]1O (stereo not given in full) |  | inactive | -9.16%
8 | COc1cc(C(=O)O)ccc1OC1OC(CO)C(O)C(O)C1O (stereo not given) |  | inactive | 10.7%
9 | CC(=O)N1CCc2ccc(O)c(OC3OC(COC4OCC(O)(CO)C4O)C(O)C(O)C3O)c2C1Cc1ccc(O)cc1 (stereo not given) |  | inactive | -0.763%
10 | CC1(C)CC[C@]2(C(=O)O[C@@H]3O[C@H](CO)[C@@H](O)[C@H](O)[C@H]3O)CC[C@]3(C)C(=CCC4[C@@]5(C)C[C@@H](O)[C@H](O)C(C)(C)C5[C@H](O)C[C@]43C)[C@@H]2[C@@H]1O (stereo not given in full) |  | inactive | -11.5%
11 | NC(=O)[C@@H]1CC[C@H](c2ccc(OCc3ccccc3F)cc2)N1 |  | inactive | -11.6%
12 | CC1=CC(=O)CC(C)(C)C1(O)CCC(C)O (stereo not given) |  | inactive | 0.893%
13 | COc1cc(C(CO)C(OC2OC(CO)C(O)C(O)C2O)c2ccc(O)c(OC)c2)ccc1O (stereo not given) |  | inactive | 20.5%
14 | CC(C)n1nc(C#Cc2ccccc2)c2c(N)ncnc21 |  | inactive | 25%
15 | COc1ccc(/C=C/C(=O)N2CCCC2)cc1 |  | inactive | 2.68%
16 | COC(=O)C1=COC(O[C@@H]2O[C@H](CO)[C@@H](O)[C@H](O)[C@H]2O)/C(=C\COC(=O)/C=C/c2ccccc2)C1CC(=O)OCCc1ccc(O)cc1 (stereo not given in full) |  | inactive | -0.763%
17 | O=C(CC1CC(c2ccc(F)cc2F)=NO1)N1CCOCC1 (stereo not given) |  | inactive | 1.43%
18 | CC[C@@H]1[C@H]2CCCCN3C(=O)C[C@H]([C@@H]4[C@H]1OC(=O)[C@H]4C)[C@@H]23 |  | inactive | -0.763%
19 | C=C1C(=O)OC[C@@H]1C/C=C(\C)CC1CC(C)C(=O)O1 (stereo not given in full) | 23.9 µM (active) | inactive | 
20 | O=C(/C=C/c1ccc(O)c(O)c1)OCc1ccccc1O[C@@H]1O[C@H](CO)[C@@H](O)[C@H](O)[C@H]1O |  | inactive | 8.4%
21 | COc1cc(/C=C/C(=O)O[C@H]2[C@H](O)[C@@H](CO)O[C@@]2(CO)O[C@H]2O[C@H](CO)[C@@H](O)[C@H](O)[C@H]2O)ccc1O |  | inactive | 16%
22 | COc1cc(C2Oc3c(OC)cc(CCCO)cc3C2CO)ccc1O (stereo not given) |  | inactive | -18.8%
23 | C(#Cc1nc2ncccc2nc1OCCN1CCCC1)c1ccccc1 | 6.75 µM (active) | inactive | 
24 | COc1cc(/C=C/CO[C@@H]2O[C@H](CO)[C@@H](O)[C@H](O)[C@H]2O)cc(OC)c1O[C@@H]1O[C@H](CO)[C@@H](O)[C@H](O)[C@H]1O |  | inactive | 0.893%
25 | COc1cc([C@@H]2Oc3c(OC)cc(CCCO)cc3[C@@H]2CO[C@@H]2O[C@H](CO)[C@@H](O)[C@H](O)[C@H]2O)ccc1O |  | inactive | -9.16%
26 | COC(=O)C1=COC(O[C@@H]2O[C@H](CO)[C@@H](O)[C@H](O)[C@H]2O)C2C(C)C(=O)CC12 (stereo not given in full) |  | inactive | -1.53%
27 | COc1c(C)c(C(=O)c2ccc(N)c(C(=O)O)c2)n2ccccc12 |  | inactive | 10% and 14.3%
28 | CC1(C)C(O)CCC2(C)C1C(O)C=C1COC(=O)C12O (stereo not given) |  | inactive | 3.82%

Row | Compound | Potency [1] | Potency [2] | activation [1]
29 | Cc1c(-c2ccc3c(c2)OCO3)oc2ccc(C(O)C(C)O)cc12 (stereo not given) |  | inactive | -8.4%
30 | CC1CCC2C(C(=O)O)=COC(O[C@@H]3O[C@H](CO)[C@@H](O)[C@H](O)[C@H]3O)C12 (stereo not given in full) |  | inactive | -3.57%
31 | C=C1CC[C@@H]2[C@](C)(CO)[C@H](O)CC[C@@]2(C)[C@@H]1/C=C/C1=CCOC1=O |  | inactive | -12.2%
32 | OC[C@H]1O[C@@H](OC/C=C/c2ccc(O)cc2)[C@H](O)[C@@H](O)[C@@H]1O |  | inactive | 12.5%
33 | CC(C)(O)/C=C/C1=CC(=O)[C@@](C)(O)C[C@H]1O |  | inactive | -8.4%
34 | COC(=O)C1=COC(O[C@@H]2O[C@H](CO[C@@H]3O[C@H](COC(=O)/C=C\c4ccc(O)cc4)[C@@H](O)[C@H](O)[C@H]3O)[C@@H](O)[C@H](O)[C@H]2O)C2C(CO)=CCC12 (stereo not given in full) |  | inactive | 33%
35 | O=C(OC[C@H]1O[C@@H](Oc2ccccc2CO)[C@H](O)[C@@H](O)[C@@H]1O)c1ccccc1 |  | inactive | 7.63%
36 | CC(NCc1ccc(OCc2cccc(F)c2)cc1)C(N)=O (stereo not given) |  | inactive | -7.16%
37 | CC1(CO)CC(O)[C@]2(C(=O)O)CCC34CC3(C=CC3[C@]5(C)C(CC[C@]34C)C(C)(CO)[C@@H](O)[C@H](O)[C@@H]5O)C2C1 (stereo not given in full) |  | inactive | 9.92%
38 | O=C(/C=C/c1ccccc1)O[C@@H]1[C@@H](CO)O[C@@](CO)(O[C@H]2O[C@H](CO)[C@@H](O)[C@H](O)[C@H]2O)[C@H]1O |  | inactive | -26%
39 | C[C@@H](OC(=O)/C=C/c1ccc(O)cc1)C1=C[C@]2(C=C[C@@H]3C(C(=O)O)=CO[C@@H](O[C@@H]4O[C@H](CO[C@@H]5O[C@H](CO)[C@@H](O)[C@H](O)[C@H]5O)[C@@H](O)[C@H](O)[C@H]4O)[C@@H]32)OC1=O |  | inactive | -5.34%
40 | CC(C)S(=O)(=O)N[C@H]1CCOC[C@@H]1c1ccc(-c2ccc(C#N)s2)cc1 |  | inactive | -15%
41 | COc1cc(O)cc(O[C@@H]2O[C@H](CO)[C@@H](O[C@@H]3OC[C@](O)(CO)[C@H]3O)[C@H](O)[C@H]2O)c1OC |  | inactive | -14.5%
42 | O=C(O)/C=C/c1cc2c(cc1O[C@@H]1O[C@H](CO)[C@@H](O)[C@H](O)[C@H]1O)OCO2 |  | inactive | 9.92%
43 | COc1cc(C[C@@]2(O)CO[C@@H](c3ccc(O[C@@H]4O[C@H](CO)[C@@H](O)[C@H](O)[C@H]4O)c(OC)c3)[C@H]2CO)ccc1O |  | inactive | -17%
44 | C[C@@H]1C[C@H]2OC(=O)[C@@]3(C)CCC[C@](C)(C23)[C@@]1(O)CCC1=CC(=O)OC1O (stereo not given in full) |  | inactive | 9.16%
45 | C=C1CC2OC(=O)C(=C)C2C(O)/C=C(\C)CCC1O (stereo not given) | 26.9 µM (active) | inactive | 
46 | COc1ccc(C)c2sc(NC(=O)c3ccncc3)nc12 |  | inactive | -15.7%
47 | C[C@@H]1O[C@@H](O[C@H]2[C@H](OC(=O)C34CCC(C)(C)CC3C3=CCC5C6(C)CC(O)C(O[C@@H]7O[C@H](CO)[C@@H](O)[C@H](O)[C@H]7O)C(C)(C(=O)O)C6CCC5(C)C3(CO)CC4)O[C@H](C)[C@H](O)[C@@H]2O)[C@H](O)[C@H](O)[C@H]1O[C@@H]1OC[C@@H](O)[C@H](O)[C@H]1O (stereo not given in full) |  | inactive | -12.5%
48 | CC1CC2OCC3(O)CCC(O)C(C14CC(c1ccoc1)OC4=O)C23CO (stereo not given) |  | inactive | -6.11%
49 | C=CCC1=C[C@]2(OC)[C@H](C)[C@@H](c3ccc(OC)c(OC)c3)O[C@]2(OC)CC1=O |  | inactive | -3.57%
50 | Nc1nc2c(cnn2CCCc2ccc(O)cc2)c2nc(-c3ccco3)nn12 |  | inactive | -11%
51 | C=C1[C@H]2[C@H](O[C@@H]3O[C@H](COC(=O)/C=C/c4cc(OC)c(O)c(OC)c4)[C@@H](O)[C@H](O)[C@H]3O)OC=C(C(=O)O)[C@H]2C[C@@H]1O |  | inactive | -10.7%
52 | CC(CO[C@@H]1O[C@H](COC(=O)/C=C/c2ccc(O)c(O)c2)[C@@H](O)[C@H](O)[C@H]1O)C1(O)COC(=O)C1 (stereo not given in full) |  | inactive | 6.87%
53 | CC/C=C\C(O)C(O)C1=C(C)C(=O)C2(O1)C(=O)NC(OC)(C(=O)c1ccccc1)C2O (stereo not given) |  | inactive | 0.763%
54 | COc1cc(C[C@H]2COC(=O)[C@@H]2Cc2ccc(O)c(OC)c2)ccc1O |  | inactive | -18.8%
55 | CC1=C(CCC(C)O[C@@H]2O[C@H](CO)[C@@H](O)[C@H](O)[C@H]2O)C(C)(C)CC(O)C1 (stereo not given in full) |  | inactive | -7.63%
